In ChEMBL document CHEMBL3988442, “University of Dundee, Small-Polar-MMV Screening Library” (2021):
The whole screen tested about 48,000 compounds, of which about 13,000 (27%) showed an effect of 50% or more. The list shows a part of the results.

Each compound was assayed on Wolbachia pipientis (assay: Anti-Wolbachia Cell-Based Screen). Conditions: 5 µM.
Type: functional
Parameters: scale not given: in the data most compounds retested in dose-response had high values

Structure (SMILES) | Percent Effect [%]
CS(=O)(=O)CCS(=O)(=O)Cc1cc(Cl)c2c(c1)OCCCO2 | -7.786
Cc1ccccc1CN1C[C@@H](CN(C)CCO)[C@@H](CO)C1 | 4.643
CCS(=O)(=O)N1C[C@@H]2CN(Cc3ccco3)CCO[C@@H]2C1.O=C(O)C(F)(F)F | -13.85
Cn1c(Cn2ccnc2)nnc1C1CCN(C(=O)c2ccccn2)CC1 | 107.7
CCOC(=O)C1CCN(C(=O)Cn2ccc3cc(Br)ccc32)CC1 | 16.73
CC(=O)Nc1nc(C(=O)N2CCCC(n3cncn3)C2)cs1 (stereo not given) | 110.6
CC(C)n1ccnc1C1CCCN(c2ncccc2C(N)=O)C1 (stereo not given) | 2.955
CCN1CCCC12CCN(C(=O)c1nccn1C)CC2.O=C(O)C(F)(F)F | -7.491
Cc1cnccc1N1CCN(C(=O)C2CC3(CCNCC3)CN2)CC1 (stereo not given) | 31.13
Cn1ccc(CN2CCC(c3ccccc3)CC2)cc1=O | 1.288
Cc1cn2c(n1)CCC(NC(=O)c1csc(C(C)C)n1)C2 (stereo not given) | 134.7
CCOC(=O)CSc1ccc(-c2nc(C)no2)cn1 | -12.26
CCNC(=O)N1CCCC(c2noc(CC)n2)C1 (stereo not given) | -3.898
CCCc1nn(C2CCN(C3CC3)C2=O)c(=O)o1 (stereo not given) | -0.5192
c1ccc2oc(CCCN3CCOC(Cn4cccn4)C3)nc2c1 (stereo not given) | -3.137
Cc1nsc(NC(=O)N2CCC(C(C)(C)O)CC2)n1 | -12.37
O=C1CC[C@H]2CN(c3ncc(F)cn3)CC[C@H]2N1CCc1c[nH]cn1 | -5.494
COC(=O)c1sccc1CN1CCN(C(=O)c2ccc(C)o2)CC1 | -11.02
COc1ccccc1CN(Cc1cccnc1)CC1CCCO1.O=C(O)CC(O)(CC(=O)O)C(=O)O (stereo not given) | 117.4
CN(C(=O)Nc1ccncc1)C1CCN(c2ccc(Cl)cc2)CC1 | 99.54
Cc1ncc(C)c(N2Cc3cnn(Cc4ccc(F)cc4)c3C2)n1 | 15.3
Cc1nc(COC[C@@]23CCC[C@@H]2CN(Cc2cnn(C)c2)C3)cs1 | 93.55
Cc1cc(C)n(Cc2cccc(C(=O)NCCN3CCOCC3)c2)n1 | -2.99
CC1CCN(C(=O)c2cn(-c3ccc(C(F)(F)F)cn3)nn2)CC1 | -7.014
O=C(NCC1(O)COCCN(Cc2ccc(O)cc2)C1)c1cnccn1 (stereo not given) | 136.8
Cc1cccc(CN(C(=O)CS(C)(=O)=O)C(C)C)c1 | -6.499
Cc1nc(C2CCCN(C(=O)C3=NN(C(C)C)C(=O)CC3)C2)no1 (stereo not given) | -5.623

Structure (SMILES) | Percent Effect [%]
Cn1ccnc1CCNS(=O)(=O)c1cccnc1 | 3.045
O=C(O)Cn1nc(-c2ccccc2F)ccc1=O | 139.2
CN1CCCC(C(=O)N2CCC(Oc3ccccn3)CC2)C1 (stereo not given) | -2.88
CCOc1ccccc1NC(=O)NCC(C)(O)CCSC (stereo not given) | -5.529
O=C(NCC1(O)CCC1)c1c(O)cc(Cl)cc1Cl | 97.98
CCOc1ccnc(N2CCN(C(=O)c3ccn(C)c(=O)c3)CC2)n1 | 88.48
CC1(C)CN(Cc2nnc(-c3cccnc3)o2)CC[C@]1(C)O | -0.3969
CC(C)CCC(C)NC(=O)Nc1ccccn1 (stereo not given) | 3.296
Cc1ccc(CN2CCc3[nH]nc(C(=O)N4CCN(C)CC4)c3C2)o1.O=C(O)C(F)(F)F.O=C(O)C(F)(F)F.O=C(O)C(F)(F)F | -23.43
Cc1ccc(C2(CN3CCN(Cc4cnc(C)n4C)CC3)CC2)cc1.Cl | 125
CCCNC(=O)COc1cc(C)c2c(C)nn(-c3ccc(C)cc3)c2n1 | 109.7
Fc1ccc(-c2cnc(CNC3CCc4ncnn4C3)o2)cc1 (stereo not given) | 7.148
Cc1cnn(C2CCN(Cc3ccccc3)C2)c1N (stereo not given) | -3.11
CCn1cncc1C1CC(=O)Nc2c1c(C)nn2-c1ccc(C)cc1 (stereo not given) | -3.451
CNc1ncc(CN2CCCC2c2[nH]ncc2C(=O)N(C)C)cn1 (stereo not given) | 118.3
C/N=C1/c2cc3cc(OC)ccc3n2CCN1Cc1ccccc1.Cl | 86.74
CN(CCOCC1CC1)C(=O)Nc1ccc([S+](C)[O-])c(F)c1 (stereo not given) | 94.49
COc1cc2c(nn1)CCN(Cc1nnc(Cc3ccccc3)o1)C2 | 16.22
Cc1nc(CC(C)C)sc1C(=O)N1CCC(C2(C)OCCO2)CC1 | 1.957
CCc1ccc2nc(C)cc(C(=O)NCc3csc(N(C)C)n3)c2c1 | -26.8
CCCc1cc(N2CCC(NC3CCS(=O)(=O)C3)CC2)nc(C)n1 (stereo not given) | -13.12
O=C(O)C(F)(F)F.O=C(O)C(F)(F)F.O=C(c1c[nH]cn1)N1CCCn2c(CN3CCCCC3)nnc2C1 | 0.5876
COc1ccccc1-c1noc(CCC(=O)NC(C)Cn2cccn2)n1 (stereo not given) | -41.91
COc1cccc(NC(=O)NCc2cnn(C)c2)c1 | 90.55
COc1ccc(C(C(=O)O)N2CCC(O)(c3cccnc3)CC2)cc1Cl (stereo not given) | 2.828
CC(C)N1Cc2cccc(NCC(=O)N(C)C3CCCCC3)c2C1 | -12.78
O=C(CC1CC1)N1CCN(Cc2cccnc2)c2ncccc2C1.O=C(O)C(F)(F)F.O=C(O)C(F)(F)F | 108.8

Structure (SMILES) | Percent Effect [%]
c1cc(CN2CCCC2)cc(-n2ccnc2-c2ccncc2)c1 | -6.612
CN(C)C(=O)NC1COC2(CCN(Cc3ccc(Cl)c(F)c3)CC2)C1.O=C(O)C(F)(F)F (stereo not given) | 5.668
CC(C)CNC(=O)CNC(=O)NC(C)COc1ccccc1F (stereo not given) | 103.7
CCN(Cc1cccc(F)c1)c1ccc2nnnn2n1 | 20.24
Cc1c(F)cc(C(=O)O)cc1S(=O)(=O)Nc1ccc(F)c(C#N)c1 | 122.4
CC(C)C(=O)N1CCC12CCCN(C(=O)c1ccnnc1)C2 (stereo not given) | -3.572
CCC1=N[C@@]2(CC[C@@H]3CN(CC(C)C)C[C@@H]32)C(=O)N1.O=C(O)C(F)(F)F | -10.58
c1cncc(O[C@H]2COCCN(C3CCC3)C2)c1 | -11.18
C1CCC(NCC2(N3CCOCC3)CCSC2)C1 (stereo not given) | -110.3
O=C(O)C(F)(F)F.O=C(O)C(F)(F)F.c1cncc(CN2CCc3ncnc(C4CC4)c3CC2)c1 | 8.838
CSc1nnc(CC2CCN(C(=O)Cc3ccncc3)CC2)n1C | -0.6807
CN(C)CC(=O)N1CCC2(CC1)CN(c1ncccn1)CCO2.O=C(O)C(F)(F)F | -4.698
O=C(O)C(F)(F)F.O=C(O)C(F)(F)F.c1cnc(N2C[C@H]3CCN(CCN4CCCC4)C[C@H]3C2)cn1 | 87.36
CCOc1ccc(C(=O)NC2CC2)cc1C | -6.669
CCC(=O)c1cccc(S(=O)(=O)NC(C)C#N)c1 (stereo not given) | -8.003
COc1ccc(CN2CCCCC2c2n[nH]cc2-c2cc(C)no2)cc1.Cl (stereo not given) | 84.19
Cn1cc(CN2CCc3c(c(COCC#N)nn3C)C2)cn1 | -10.53
Cc1nccn1-c1ncccc1CNC(=O)c1ccc(O)nc1 | -1.557
CC(=O)c1cccc(NS(=O)(=O)c2cc(C)c(C(=O)O)s2)c1 | 6.094
Cc1csc(C2(NCc3nnc(-c4ccco4)o3)CCCC2)n1 | -3.858
Cc1nc(C)c(C(=O)NCC(c2ccccc2Cl)N2CCOCC2)s1 (stereo not given) | 6.115
Cc1ncsc1-c1nc(Cc2cccs2)nn1C1CCN(C)CC1 | -9.082
CCCN1C[C@H]2CC[C@@H]1CN(Cc1ccc(Cn3cccn3)cc1)C2 | -13.63
CN(Cc1nnc(C2CC2)o1)C1CCN(CCc2cccs2)C1 (stereo not given) | -15.6
COc1cccc(-c2ccnc3nc(N4CCCCC4)[nH]c(=O)c23)c1 | 120.5
CN(CCC1CCCCO1)c1nncc(-c2ccccc2)n1 (stereo not given) | 3.225
OCc1cc2ccccc2nc1NCC1(O)CCC1 | 2.986

Structure (SMILES) | Percent Effect [%]
Cc1cccnc1NC(=O)NCc1ccc(N2CCNC(=O)C2)cc1 | -1.064
Cn1nc(Br)nc1Sc1ccccc1NC(=O)C1CC1 | 107.9
CNC(=O)CN1CCC(NC(=O)Cn2cc(C)c3ccccc32)CC1 | -8.28
CN1CCOC(CNCc2nc(-c3ccco3)no2)C1 (stereo not given) | -7.293
Cc1cnn(C2(C(=O)O)CCN(c3ccnc4cc(Cl)ccc34)CC2)c1 | -21.78
CCn1cc2c(n1)C(COC)CN(C(=O)COc1ccccc1)C2 (stereo not given) | -10.51
CNC(=O)c1cccc(C2CNCCN2C(=O)c2cccc(F)c2)c1.Cl (stereo not given) | 87.98
O=C(NCc1nc(NC2CCCC2)c2cc(Cl)ccc2n1)c1ccoc1 | 13.57
CCN1CCN(S(=O)(=O)c2cn(C(C)C)cn2)c2ccccc21 | -8.79
CC(NC(=O)N1CCC2(C1)OCCO2)c1cccc(Cl)c1 (stereo not given) | -15.89
CN(C)c1ncc2c(n1)CCCC2NC(=O)C1CC1 (stereo not given) | 13.73
O=C1NC2(Nc3ncccc31)C(=O)Nc1c2ccc(Cl)c1F (stereo not given) | -11.72
COCc1ccccc1C(=O)NCC(O)c1ccccc1F (stereo not given) | -8.064
N#CCCN(Cc1ccco1)C(=O)c1ccc(OCC2CC2)cc1 | 40.98
Cc1nccn1-c1ccc(CNC(=O)c2ccc(O)nc2)cn1 | -3.999
CS(=O)(=O)N1CCOCC2(CN(Cc3ccco3)CCO2)C1.O=C(O)C(F)(F)F (stereo not given) | -8.773
COc1cccc(OCC2CCCN(C(=O)Cc3cccc(O)c3)C2)c1 (stereo not given) | -41.73
CN1CCC(N(C)CCC(=O)N2CCC(Cc3ccc(F)cc3)CC2)C1 (stereo not given) | -0.3221
CCn1nc(C)cc1C(=O)N1CCOc2ccc(OC)cc21 | 4.6
CC(C)n1ncc2c1NC(=O)CSC2C(C)(C)C (stereo not given) | 1.885
CCc1cnc(CNC(=O)N2CCCC(c3ncc[nH]3)C2)s1 (stereo not given) | -16.47
COCCC(=O)N1CCN(CC2CC2)c2ccccc21 | -5.529
CCCNC(=O)COc1cc(C)c2c(C)nn(-c3ccccc3)c2n1 | 102.4
Cc1ccc(C(=O)NC2CCN(C(=O)Nc3ccccn3)CC2)o1 | 4.828
